From publication PMC7862700, “An all-to-all approach to the identification of sequence-specific readers for epigenetic DNA modifications on cytosine”

What was measured:
Assay in all cases: DAPPL (digital affinity profiling via proximity ligation, sequencing); 10 mM Tris-HCl pH 7.5, 50 mM NaCl, 1 mM DTT, 4% glycerol, room temperature, 30 min; GST-TFs on glutathione beads, 16-mer random dsDNA library, 0.1% formaldehyde crosslink after washing; high values mean tight binding
Details in all cases: protein: recombinant; tags: N-terminal GST; dsDNA, one strand shown
[1] = target: T1, FLI1 (Homo sapiens, UniProt Q01543 1-452)
T1 sequence: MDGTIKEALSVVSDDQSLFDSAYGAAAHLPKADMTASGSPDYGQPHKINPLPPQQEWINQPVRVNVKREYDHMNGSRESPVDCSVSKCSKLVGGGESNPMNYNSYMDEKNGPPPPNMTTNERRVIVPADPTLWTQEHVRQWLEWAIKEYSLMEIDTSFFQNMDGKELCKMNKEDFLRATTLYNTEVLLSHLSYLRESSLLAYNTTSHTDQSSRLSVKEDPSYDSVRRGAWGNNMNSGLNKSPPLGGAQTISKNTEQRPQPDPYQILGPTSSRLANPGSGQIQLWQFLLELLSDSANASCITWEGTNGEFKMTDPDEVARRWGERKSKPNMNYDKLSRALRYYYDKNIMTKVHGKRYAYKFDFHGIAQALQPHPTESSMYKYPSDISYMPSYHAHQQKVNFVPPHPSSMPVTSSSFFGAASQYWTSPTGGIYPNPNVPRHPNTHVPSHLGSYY
Summary of the method: (§1)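 Human transcription factors were made in yeast as GST fusions, captured on glutathione beads and barcoded with DNA. With a tag-only sample included, the pool was incubated with 200 nmole of a random double-stranded 16-mer DNA library in Tris/NaCl/DTT/glycerol buffer at room temperature for 30 min, then crosslinked with 0.1% formaldehyde after washing, ligated by proximity, amplified and sequenced. For binding signal, each hexamer's read frequency for a factor is divided by its frequency for the tag-only sample.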

[2] = target: T2, ELK1 (Homo sapiens, UniProt P19419 1-428)
T2 sequence: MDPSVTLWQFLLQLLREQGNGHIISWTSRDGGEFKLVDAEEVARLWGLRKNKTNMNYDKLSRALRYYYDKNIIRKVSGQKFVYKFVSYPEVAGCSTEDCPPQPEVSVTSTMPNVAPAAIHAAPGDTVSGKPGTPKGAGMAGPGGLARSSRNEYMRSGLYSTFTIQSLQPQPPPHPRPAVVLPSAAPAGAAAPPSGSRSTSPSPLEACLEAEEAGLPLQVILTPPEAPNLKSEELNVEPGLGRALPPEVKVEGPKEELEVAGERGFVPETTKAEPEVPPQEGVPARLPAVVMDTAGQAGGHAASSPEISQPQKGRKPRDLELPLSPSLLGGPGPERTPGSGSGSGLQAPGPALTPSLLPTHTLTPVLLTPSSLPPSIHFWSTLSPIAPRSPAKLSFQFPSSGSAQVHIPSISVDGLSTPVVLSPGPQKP
Summary of the method: as §1

[3] = target: T3, GABPA (Homo sapiens, UniProt Q06546 1-454)
T3 sequence: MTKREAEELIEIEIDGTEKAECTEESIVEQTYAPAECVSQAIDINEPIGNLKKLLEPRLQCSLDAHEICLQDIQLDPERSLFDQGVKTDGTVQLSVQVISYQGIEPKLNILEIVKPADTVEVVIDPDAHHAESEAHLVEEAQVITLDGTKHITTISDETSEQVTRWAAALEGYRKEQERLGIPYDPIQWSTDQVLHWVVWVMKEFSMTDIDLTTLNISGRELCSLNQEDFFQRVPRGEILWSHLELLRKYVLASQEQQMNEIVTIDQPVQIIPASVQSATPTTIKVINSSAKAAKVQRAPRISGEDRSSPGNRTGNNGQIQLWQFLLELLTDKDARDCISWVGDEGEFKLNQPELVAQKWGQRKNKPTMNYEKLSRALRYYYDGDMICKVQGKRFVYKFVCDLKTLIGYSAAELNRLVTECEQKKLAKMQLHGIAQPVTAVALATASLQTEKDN
Summary of the method: as §1

[4] = target: T4, ERG (Homo sapiens, UniProt P11308 1-479)
T4 sequence: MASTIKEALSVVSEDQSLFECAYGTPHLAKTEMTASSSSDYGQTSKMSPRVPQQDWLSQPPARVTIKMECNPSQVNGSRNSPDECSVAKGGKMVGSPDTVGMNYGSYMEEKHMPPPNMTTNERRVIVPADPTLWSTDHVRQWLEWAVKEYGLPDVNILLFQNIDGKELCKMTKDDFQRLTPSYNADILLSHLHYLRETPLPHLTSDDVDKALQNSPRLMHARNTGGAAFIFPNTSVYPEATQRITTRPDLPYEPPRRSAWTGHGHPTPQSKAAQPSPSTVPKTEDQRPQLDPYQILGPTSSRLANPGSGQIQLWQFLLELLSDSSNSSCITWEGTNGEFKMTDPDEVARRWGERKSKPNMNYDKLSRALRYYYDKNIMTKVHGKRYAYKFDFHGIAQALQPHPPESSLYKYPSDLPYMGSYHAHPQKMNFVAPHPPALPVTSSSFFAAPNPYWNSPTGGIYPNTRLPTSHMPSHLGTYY
Summary of the method: as §1

[5] = target: ELF1 (Homo sapiens, UniProt P32519 1-619)
Sequence of ELF1 (P32519 whole entry): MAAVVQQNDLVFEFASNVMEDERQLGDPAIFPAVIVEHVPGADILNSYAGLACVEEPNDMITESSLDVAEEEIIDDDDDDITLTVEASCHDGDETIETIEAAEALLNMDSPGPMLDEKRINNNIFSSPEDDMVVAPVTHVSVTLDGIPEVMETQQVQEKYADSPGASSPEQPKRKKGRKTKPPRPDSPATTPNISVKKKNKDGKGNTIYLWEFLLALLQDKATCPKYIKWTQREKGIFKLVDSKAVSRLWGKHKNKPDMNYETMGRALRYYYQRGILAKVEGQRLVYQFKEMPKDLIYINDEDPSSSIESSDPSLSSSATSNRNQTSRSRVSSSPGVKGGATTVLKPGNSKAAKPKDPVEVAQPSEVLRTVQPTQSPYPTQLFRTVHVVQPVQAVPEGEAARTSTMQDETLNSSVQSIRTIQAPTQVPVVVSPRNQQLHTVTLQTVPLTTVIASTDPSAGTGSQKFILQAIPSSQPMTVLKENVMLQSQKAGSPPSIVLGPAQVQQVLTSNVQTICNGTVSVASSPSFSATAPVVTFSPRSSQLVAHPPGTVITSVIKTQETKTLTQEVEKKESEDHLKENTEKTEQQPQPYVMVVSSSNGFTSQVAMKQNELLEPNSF
Summary of the method: as §1

[6] = target: T5, EHF (Homo sapiens, UniProt Q9NZC4 1-300)
T5 sequence: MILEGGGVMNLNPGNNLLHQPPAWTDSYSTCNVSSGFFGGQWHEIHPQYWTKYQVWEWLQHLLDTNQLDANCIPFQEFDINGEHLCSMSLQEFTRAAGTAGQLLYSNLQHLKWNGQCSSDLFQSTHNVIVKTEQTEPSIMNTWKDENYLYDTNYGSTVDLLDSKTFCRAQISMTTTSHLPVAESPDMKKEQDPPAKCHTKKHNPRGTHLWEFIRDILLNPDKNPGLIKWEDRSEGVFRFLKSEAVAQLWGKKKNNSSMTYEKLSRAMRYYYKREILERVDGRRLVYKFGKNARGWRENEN
Summary of the method: as §1

[7] = target: SPIB (Homo sapiens, UniProt Q01892 1-262)
Sequence of SPIB (Q01892 whole entry): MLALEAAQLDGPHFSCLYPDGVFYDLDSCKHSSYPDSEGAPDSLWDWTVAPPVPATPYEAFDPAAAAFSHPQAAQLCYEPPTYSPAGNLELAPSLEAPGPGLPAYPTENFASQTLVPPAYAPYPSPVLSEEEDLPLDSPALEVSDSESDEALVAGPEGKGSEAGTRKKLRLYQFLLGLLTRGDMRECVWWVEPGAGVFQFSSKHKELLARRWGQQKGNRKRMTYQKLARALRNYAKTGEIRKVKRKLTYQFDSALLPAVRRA
Summary of the method: as §1

[8] = target: T6, ELK3 (Homo sapiens, UniProt P41970 1-407)
T6 sequence: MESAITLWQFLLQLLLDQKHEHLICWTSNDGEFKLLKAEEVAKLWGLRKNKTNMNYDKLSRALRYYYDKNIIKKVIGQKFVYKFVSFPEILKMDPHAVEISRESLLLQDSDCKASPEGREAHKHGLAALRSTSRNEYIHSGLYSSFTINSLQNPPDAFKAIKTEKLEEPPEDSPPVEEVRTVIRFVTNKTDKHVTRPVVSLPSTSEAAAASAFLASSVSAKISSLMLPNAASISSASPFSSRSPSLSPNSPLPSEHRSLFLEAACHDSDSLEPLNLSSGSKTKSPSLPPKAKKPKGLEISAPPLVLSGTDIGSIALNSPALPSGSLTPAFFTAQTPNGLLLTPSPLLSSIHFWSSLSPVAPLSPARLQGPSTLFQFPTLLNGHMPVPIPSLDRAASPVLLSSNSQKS
Summary of the method: as §1

[9] = target: T7, FEV (Homo sapiens, UniProt Q99581 1-238)
T7 sequence: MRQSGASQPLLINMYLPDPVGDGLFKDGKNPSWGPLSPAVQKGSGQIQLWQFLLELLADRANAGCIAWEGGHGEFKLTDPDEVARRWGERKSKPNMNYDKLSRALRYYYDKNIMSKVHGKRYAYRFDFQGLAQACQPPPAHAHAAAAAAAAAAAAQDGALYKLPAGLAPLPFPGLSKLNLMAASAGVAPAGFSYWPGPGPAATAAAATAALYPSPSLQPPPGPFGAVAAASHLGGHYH
Summary of the method: as §1

[10] = target: ETV5 (Homo sapiens, UniProt P41161 1-510)
Sequence of ETV5 (P41161 whole entry): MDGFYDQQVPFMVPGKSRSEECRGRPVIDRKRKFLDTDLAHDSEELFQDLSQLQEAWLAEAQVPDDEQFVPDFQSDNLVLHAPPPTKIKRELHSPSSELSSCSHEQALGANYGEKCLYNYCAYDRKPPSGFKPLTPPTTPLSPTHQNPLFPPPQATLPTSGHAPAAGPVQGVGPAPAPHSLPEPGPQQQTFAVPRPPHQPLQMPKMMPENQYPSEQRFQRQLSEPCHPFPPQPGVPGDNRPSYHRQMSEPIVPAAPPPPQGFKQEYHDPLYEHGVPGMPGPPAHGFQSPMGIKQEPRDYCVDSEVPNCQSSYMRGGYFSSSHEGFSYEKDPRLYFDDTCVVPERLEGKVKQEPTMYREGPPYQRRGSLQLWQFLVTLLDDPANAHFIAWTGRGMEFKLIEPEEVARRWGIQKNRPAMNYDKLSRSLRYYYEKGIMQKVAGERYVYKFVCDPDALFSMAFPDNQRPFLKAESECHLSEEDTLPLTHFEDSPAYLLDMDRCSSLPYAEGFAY
Summary of the method: as §1

[11] = target: T8, SPIC (Homo sapiens, UniProt Q8N5J4 1-248)
T8 sequence: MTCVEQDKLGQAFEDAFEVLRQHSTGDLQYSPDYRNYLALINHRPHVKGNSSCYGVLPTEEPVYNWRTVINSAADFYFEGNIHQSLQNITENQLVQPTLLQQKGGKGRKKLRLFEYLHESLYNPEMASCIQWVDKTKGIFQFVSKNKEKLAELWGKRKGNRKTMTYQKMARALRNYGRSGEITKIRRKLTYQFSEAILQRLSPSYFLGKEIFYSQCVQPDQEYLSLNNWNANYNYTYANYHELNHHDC
Summary of the method: as §1

[12] = target: ELF4 (Homo sapiens, UniProt Q99607 1-663)
Sequence of ELF4 (Q99607 whole entry): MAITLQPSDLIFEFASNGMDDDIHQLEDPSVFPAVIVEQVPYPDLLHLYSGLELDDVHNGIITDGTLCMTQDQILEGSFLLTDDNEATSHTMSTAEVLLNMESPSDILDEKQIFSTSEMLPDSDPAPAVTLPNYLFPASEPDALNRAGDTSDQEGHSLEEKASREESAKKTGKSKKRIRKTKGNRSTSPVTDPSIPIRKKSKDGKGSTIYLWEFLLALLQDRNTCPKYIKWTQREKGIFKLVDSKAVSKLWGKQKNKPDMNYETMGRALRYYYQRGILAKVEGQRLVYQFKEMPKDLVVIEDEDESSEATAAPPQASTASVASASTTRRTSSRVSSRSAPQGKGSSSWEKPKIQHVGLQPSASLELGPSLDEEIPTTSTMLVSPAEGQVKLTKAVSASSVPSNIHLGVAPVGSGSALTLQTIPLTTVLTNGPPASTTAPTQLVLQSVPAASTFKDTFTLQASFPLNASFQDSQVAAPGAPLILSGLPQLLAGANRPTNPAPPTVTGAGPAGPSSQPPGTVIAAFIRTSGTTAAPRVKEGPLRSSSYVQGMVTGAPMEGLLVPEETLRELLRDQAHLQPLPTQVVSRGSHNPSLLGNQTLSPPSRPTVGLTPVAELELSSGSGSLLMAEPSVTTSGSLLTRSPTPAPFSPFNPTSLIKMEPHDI
Summary of the method: as §1

[13] = target: T9, ELK4 (Homo sapiens, UniProt P28324-2 1-405)
T9 sequence: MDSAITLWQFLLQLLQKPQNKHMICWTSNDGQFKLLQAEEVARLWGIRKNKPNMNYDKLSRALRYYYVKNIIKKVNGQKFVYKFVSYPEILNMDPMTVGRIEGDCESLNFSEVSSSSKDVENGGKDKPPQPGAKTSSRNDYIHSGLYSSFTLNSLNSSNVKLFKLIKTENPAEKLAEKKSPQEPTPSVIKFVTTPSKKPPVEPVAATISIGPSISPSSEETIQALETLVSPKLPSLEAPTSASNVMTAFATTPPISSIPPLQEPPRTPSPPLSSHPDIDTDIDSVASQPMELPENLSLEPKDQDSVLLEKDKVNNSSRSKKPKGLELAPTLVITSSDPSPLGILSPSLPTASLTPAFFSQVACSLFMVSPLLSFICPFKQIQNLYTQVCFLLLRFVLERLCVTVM
Summary of the method: as §1

[14] = target: T10, ETV2 (Homo sapiens, UniProt O00321 1-342)
T10 sequence: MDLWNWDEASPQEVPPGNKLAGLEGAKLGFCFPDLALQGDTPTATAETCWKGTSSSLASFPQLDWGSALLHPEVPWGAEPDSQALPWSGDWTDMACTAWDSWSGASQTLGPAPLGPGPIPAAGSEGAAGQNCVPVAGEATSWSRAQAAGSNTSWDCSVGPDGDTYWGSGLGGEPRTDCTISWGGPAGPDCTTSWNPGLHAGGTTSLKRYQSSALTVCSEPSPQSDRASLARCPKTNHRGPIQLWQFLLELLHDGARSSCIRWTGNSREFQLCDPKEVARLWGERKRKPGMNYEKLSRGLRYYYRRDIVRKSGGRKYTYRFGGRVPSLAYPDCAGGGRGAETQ
Summary of the method: as §1

[15] = target: T11, ELF3 (Homo sapiens, UniProt P78545 1-371)
T11 sequence: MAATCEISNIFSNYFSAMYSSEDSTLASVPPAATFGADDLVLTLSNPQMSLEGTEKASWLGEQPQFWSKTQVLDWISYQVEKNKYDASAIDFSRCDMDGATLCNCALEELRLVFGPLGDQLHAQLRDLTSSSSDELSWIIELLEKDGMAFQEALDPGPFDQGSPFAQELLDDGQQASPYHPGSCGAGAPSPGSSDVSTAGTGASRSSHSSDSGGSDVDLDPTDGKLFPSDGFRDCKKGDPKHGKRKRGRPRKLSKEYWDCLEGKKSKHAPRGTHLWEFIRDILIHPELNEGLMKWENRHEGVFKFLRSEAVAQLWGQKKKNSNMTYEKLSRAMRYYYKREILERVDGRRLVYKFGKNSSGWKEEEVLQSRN
Summary of the method: as §1

[16] = target: ETV1 (Homo sapiens, UniProt P50549 1-477)
Sequence of ETV1 (P50549 whole entry): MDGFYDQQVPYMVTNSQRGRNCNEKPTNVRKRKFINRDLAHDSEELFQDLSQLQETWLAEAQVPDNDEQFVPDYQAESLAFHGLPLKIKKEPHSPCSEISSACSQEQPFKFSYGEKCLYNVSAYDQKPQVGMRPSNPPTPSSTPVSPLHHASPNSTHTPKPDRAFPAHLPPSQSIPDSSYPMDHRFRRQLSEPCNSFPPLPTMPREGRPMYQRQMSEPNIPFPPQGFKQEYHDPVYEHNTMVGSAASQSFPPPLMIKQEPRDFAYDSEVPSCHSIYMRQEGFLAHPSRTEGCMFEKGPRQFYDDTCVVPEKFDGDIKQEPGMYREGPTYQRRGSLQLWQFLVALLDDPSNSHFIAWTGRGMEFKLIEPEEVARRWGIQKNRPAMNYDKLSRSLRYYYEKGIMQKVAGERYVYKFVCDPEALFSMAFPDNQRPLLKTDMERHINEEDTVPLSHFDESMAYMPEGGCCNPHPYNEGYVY
Summary of the method: as §1

[17] = target: SPI1 (Homo sapiens, UniProt P17947 1-270)
Summary of the method: as §1

CACCTC
binding signal [1]: 1.12 fold enrichment (6-mer frequency, TF over GST control)
binding signal [2]: 1.15 fold enrichment (6-mer frequency, TF over GST control)
binding signal [3]: 1.2 fold enrichment (6-mer frequency, TF over GST control)
binding signal [4]: 1.17 fold enrichment (6-mer frequency, TF over GST control)
binding signal [5]: 1.2 fold enrichment (6-mer frequency, TF over GST control)
binding signal [6]: 1.27 fold enrichment (6-mer frequency, TF over GST control)
binding signal [7]: 1.1 fold enrichment (6-mer frequency, TF over GST control)
binding signal [8]: 1.09 fold enrichment (6-mer frequency, TF over GST control)
binding signal [9]: 1.11 fold enrichment (6-mer frequency, TF over GST control)
binding signal [10]: 1.13 fold enrichment (6-mer frequency, TF over GST control)
binding signal [11]: 1.22 fold enrichment (6-mer frequency, TF over GST control)
binding signal [12]: 1.23 fold enrichment (6-mer frequency, TF over GST control)
binding signal [13]: 1.14 fold enrichment (6-mer frequency, TF over GST control)
binding signal [14]: 1.2 fold enrichment (6-mer frequency, TF over GST control)
binding signal [15]: 1.1 fold enrichment (6-mer frequency, TF over GST control)
binding signal [16]: 1.19 fold enrichment (6-mer frequency, TF over GST control)

CGCCAA
binding signal [1]: 1.03 fold enrichment (6-mer frequency, TF over GST control)
binding signal [2]: 1.02 fold enrichment (6-mer frequency, TF over GST control)
binding signal [3]: 1.03 fold enrichment (6-mer frequency, TF over GST control)
binding signal [5]: 1.08 fold enrichment (6-mer frequency, TF over GST control)
binding signal [6]: 1.04 fold enrichment (6-mer frequency, TF over GST control)
binding signal [17]: 1.04 fold enrichment (6-mer frequency, TF over GST control)
binding signal [7]: 1.02 fold enrichment (6-mer frequency, TF over GST control)
binding signal [8]: 1.06 fold enrichment (6-mer frequency, TF over GST control)
binding signal [9]: 1.05 fold enrichment (6-mer frequency, TF over GST control)
binding signal [10]: 1.02 fold enrichment (6-mer frequency, TF over GST control)
binding signal [11]: 1.11 fold enrichment (6-mer frequency, TF over GST control)
binding signal [12]: 1.09 fold enrichment (6-mer frequency, TF over GST control)
binding signal [13]: 1.04 fold enrichment (6-mer frequency, TF over GST control)
binding signal [14]: 1.03 fold enrichment (6-mer frequency, TF over GST control)
binding signal [15]: 1.12 fold enrichment (6-mer frequency, TF over GST control)

ACACCC
binding signal [1]: 1.18 fold enrichment (6-mer frequency, TF over GST control)
binding signal [2]: 1.16 fold enrichment (6-mer frequency, TF over GST control)
binding signal [3]: 1.16 fold enrichment (6-mer frequency, TF over GST control)
binding signal [4]: 1.11 fold enrichment (6-mer frequency, TF over GST control)
binding signal [5]: 1.09 fold enrichment (6-mer frequency, TF over GST control)
binding signal [6]: 1.11 fold enrichment (6-mer frequency, TF over GST control)
binding signal [7]: 1.17 fold enrichment (6-mer frequency, TF over GST control)
binding signal [8]: 1.08 fold enrichment (6-mer frequency, TF over GST control)
binding signal [9]: 1.08 fold enrichment (6-mer frequency, TF over GST control)
binding signal [10]: 1.08 fold enrichment (6-mer frequency, TF over GST control)
binding signal [11]: 1.19 fold enrichment (6-mer frequency, TF over GST control)
binding signal [12]: 1.07 fold enrichment (6-mer frequency, TF over GST control)
binding signal [13]: 1.05 fold enrichment (6-mer frequency, TF over GST control)
binding signal [14]: 1.07 fold enrichment (6-mer frequency, TF over GST control)
binding signal [15]: 1.01 fold enrichment (6-mer frequency, TF over GST control)
binding signal [16]: 1.14 fold enrichment (6-mer frequency, TF over GST control)
